The target in test [1] is Lysosomal acid glucosylceramidase (Homo sapiens) (UniProt P04062). Briefly: Glucocerebrosidase-p2 (AID 348; in the data active means potency below about 10 µM; further: potency means the concentration at half of the fitted maximal effect). The note with it: purified GBA, blue fluorogenic substrate, 40 min. The method in brief: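 Compounds titrated from 0.6 nM upwards against 0.2 nM enzyme in pH 5.9 citric acid/KH2PO4, taurocholate, tween-20; blue fluorogenic substrate 80 uM, 40 min room temperature, stopped and read Ex 365/Em 440 for AC50.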
Lysosomal acid glucosylceramidase (Homo sapiens), sequence (P04062 whole entry, looked up): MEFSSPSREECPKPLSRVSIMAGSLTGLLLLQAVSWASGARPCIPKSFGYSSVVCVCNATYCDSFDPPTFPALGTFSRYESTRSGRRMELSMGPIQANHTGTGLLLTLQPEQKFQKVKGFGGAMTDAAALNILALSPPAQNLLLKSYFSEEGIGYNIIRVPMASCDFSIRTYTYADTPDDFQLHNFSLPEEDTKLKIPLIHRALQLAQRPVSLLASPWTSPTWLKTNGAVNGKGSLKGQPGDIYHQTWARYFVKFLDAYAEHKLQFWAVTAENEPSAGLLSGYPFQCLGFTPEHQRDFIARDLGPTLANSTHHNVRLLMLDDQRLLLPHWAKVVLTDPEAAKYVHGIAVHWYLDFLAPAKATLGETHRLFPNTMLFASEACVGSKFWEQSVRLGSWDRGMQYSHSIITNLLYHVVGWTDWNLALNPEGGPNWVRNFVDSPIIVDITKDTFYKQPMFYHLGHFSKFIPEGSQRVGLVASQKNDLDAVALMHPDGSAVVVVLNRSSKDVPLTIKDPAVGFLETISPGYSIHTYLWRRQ

Test [2] concerns the target Cytochrome P450 1A2 (Homo sapiens) (UniProt P05177). In words: p450-cyp1a2 (AID 410; calls by dose curve; further: potency means the concentration at half of the fitted maximal effect;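 on activity change, negative = inhibition: -100% = full effect of reference inhibitor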). The method in brief: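 Inhibition was calculated relative to 57 uM furafylline (full inhibition). The reaction used human CYP1A2 at 20nM with Luciferin-ME at its Km, 100uM, driven by an NADPH-regenerating system for 60 min at room temperature.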
Test [3] concerns the target Glucocorticoid receptor (Homo sapiens) (UniProt P04150). Briefly: GR-GFP Redistribution (AID 450;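 active means compounds whose dose series gives a full or clear partial fitted curve of increased nuclear translocation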; further: potency means the concentration at half of the fitted maximal effect). The note with it: U2OS GR-GFP nuclear translocation, laser cytometry, 2 h.
For test [4] the target is unchanged. Briefly: GR-EFC Redistribution (AID 451; calls by dose curve; further: potency means the concentration at half of the fitted maximal effect). The note with it: CHO-K1 GR-EFC translocation, beta-gal luminescence, 2 h. The method in brief:
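Translocation of GR-ED fusion to nuclear EA restores b-gal, read by luminescence after 1 h room-temperature detection. Engineered CHO-K1 biosensor cells, 1,000/well, exposed 2 h at 37 C to titrations up to 46 uM final.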

Test [5] deals with Mitogen-activated protein kinase 10 (Mus musculus) (UniProt Q61831). Briefly: JNK3 AlphaScreen Assay (AID 530; active means well fitted curve in either direction with a large enough effect, not every such curve was filed as active;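 further: kinase came from lysate of stimulated human HepG2 cells; signal reports phosphorylation of biotinylated GST-cJun 1-79 at Ser73 with 10 µM ATP; on the % scale 0 is the no-effect control and ±100 the full control effect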). The procedure, abridged:
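Room-temperature AlphaScreen kinase assay; pre-activated HepG2 lysate as JNK3 source, biotin-GST-cJun(1-79) substrate, 10 uM ATP, compound 15 min preincubation.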

In test [6] the target is 3',5'-cyclic-AMP phosphodiesterase 4B (Homo sapiens) (UniProt Q07343). Briefly: qHTS Assay for Inhibitors of PDE-IV (AID 607; active means well fitted activation curve with a large enough effect in the main read-out, with a control signal flat, not every such curve was filed as active; further: % of control where 0% means no effect). The procedure, abridged:
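The readout is membrane depolarisation from a cAMP-sensing CNG channel, detected with a potential dye at ex 535/em 590. Cells were HEK293-derived (endogenous PDE-IV) at 1000 cells/well, titrated up to 22.9 uM final.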
(In general: Quantitative high-throughput screening tests each substance at several concentrations.)

In test [7] the target is Cytochrome P450 3A4 (Homo sapiens) (UniProt P08684). Briefly: qHTS Assay for Activators of Cytochrome P450 3A4 (AID 885). Further: nearly all actives have a fitted effect of over 65% in size. Further: potency means the concentration at half of the fitted maximal effect. The method in brief: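 Steps: enzyme/substrate mix dispensed; compound added, 10 min RT; NADPH regeneration solution added, 60 min RT; luciferin detection buffer stops reaction; 20 min later luminescence measured.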
Cytochrome P450 3A4 (Homo sapiens), sequence (P08684 whole entry, looked up): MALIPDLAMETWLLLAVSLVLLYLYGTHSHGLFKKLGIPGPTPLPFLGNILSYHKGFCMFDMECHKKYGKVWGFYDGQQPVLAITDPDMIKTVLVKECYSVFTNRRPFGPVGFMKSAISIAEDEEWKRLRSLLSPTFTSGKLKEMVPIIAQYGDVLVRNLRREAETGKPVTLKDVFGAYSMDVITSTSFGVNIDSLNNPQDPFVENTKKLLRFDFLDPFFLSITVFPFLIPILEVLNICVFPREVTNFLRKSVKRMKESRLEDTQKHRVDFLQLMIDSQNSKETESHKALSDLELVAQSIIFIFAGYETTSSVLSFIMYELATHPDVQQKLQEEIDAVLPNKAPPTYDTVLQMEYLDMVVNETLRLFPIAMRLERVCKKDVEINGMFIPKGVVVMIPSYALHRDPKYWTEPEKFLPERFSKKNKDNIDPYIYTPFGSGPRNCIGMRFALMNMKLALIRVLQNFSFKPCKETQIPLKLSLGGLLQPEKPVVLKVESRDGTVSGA
The nature of test [8]: qHTS Assay for Identification of Small Molecule Agonists for Hypoxia Response Element Signaling Pathway (AID 914; active means well fitted activation curve with a large enough effect in the signal ratio, with a control signal flat, not every such curve was filed as active; the % refers to the signal ratio; further: potency means the concentration at half of the fitted maximal effect; on activation: % of control where 0% means no effect). The note with it: ME-180 HRE-bla reporter, beta-lactamase ratio, CoCl2, 17 h; activation: active compounds read high. The procedure, abridged: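 Reporter activity (beta-lactamase, CCF4 460nm/530nm ratio) in HRE-bla ME-180 cells is recorded after 17 h compound exposure with EC50 CoCl2 at 37 degrees Celsius. AC50 values come from titration data.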

Test [9] concerns the target Dual specificity protein kinase CLK4 (Homo sapiens) (UniProt Q9HAZ1). Briefly: qHTS Assay for Inhibitors of CDC-like Kinase 4 (Kinase-Glo Assay) (AID 1770). Further: nearly all actives have a fitted effect of over 65% in size. Further: potency means the concentration at half of the fitted maximal effect. The procedure, abridged:
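Inhibition was judged from remaining ATP, measured by Ultra-Glo luciferase bioluminescence after Clk4 (25 nM) had acted on RS peptide at 1 uM ATP for 4.5 hours, room temperature.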

Test [10] shares this target. Briefly: qHTS Assay for Inhibitors of CDC-like Kinase 4 (ADP-FP Assay) (AID 1795).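 Further: recombinant human CLK4 phosphorylating RS repeat peptide at 1 µM ATP; on the % scale 0 is the no-effect control and ±100 the full control effect; nearly all actives have a fitted effect of over 60% in size.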 The method in brief: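 Inhibition of ADP formation by 6.25 nM Clk4 is measured using 1 uM ATP and 100 uM RS repeat peptide over one hour. Produced ADP displaces a fluorescent tracer from antibody, lowering polarization.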
The target in test [11] is Ubiquitin carboxyl-terminal hydrolase 1 (Homo sapiens) (UniProt O94782). Briefly: Inhibitors of USP1/UAF1: Pilot qHTS (AID 504865).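 Further: rhodamine fluorescence freed from ubiquitin-rhodamine substrate followed over time; top concentration of the series differs between compounds; on the % scale 0 is the no-effect control and ±100 the full control effect; nearly all actives have a fitted effect of over 35% in size.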 The method in brief:
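Kinetic fluorescence assay: 1nM USP1/UAF1, 15 min compound preincubation, then 150nM Ub-Rho; 480/540 nm.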

Test [12] is described as follows: Primary qHTS for small molecule stabilizers of the endoplasmic reticulum resident proteome: Secreted ER Calcium Modulated Protein (SERCaMP) assay (AID 1508630). Further: on the % scale 0 is the no-effect control and ±100 the full control effect. The procedure, abridged: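 GLuc-SERCaMP-expressing SH-SY5Y cells, pretreated 16 h with compound, are challenged with thapsigargin to empty ER calcium stores; after 4 h, coelenterazine is added directly to the medium and luminescence is imaged.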

Test [13] is described as follows: NFAT Signaling Pathway (AID 444; active means well fitted curve in either direction with a large enough effect, not every such curve was filed as active;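 further: carbachol stimulus at about its EC50 of 1 µM final; on the % scale 0 is the no-effect control and ±100 the full control effect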). The note with it: Jurkat NFAT-bla M1, carbachol, beta-lactamase ratio, 5 h; at 7.69 µM (top of the series) unless noted. The procedure, abridged: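 Read-out: CCF4 FRET ratio (460 nm/530 nm) after 1 h RT dye loading, used for %activity and AC50 from titration series. Cells: Jurkat NFAT-β-lactamase/M1 line, treated with compound plus 1 uM carbachol for 5 h, 37 °C.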

The nature of test [14]: Stat Signaling Pathway (AID 446; active means well fitted curve in either direction with a large enough effect, not every such curve was filed as active;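 further: ME-180 cervical cancer cells given 40 pM IL-6 alongside compound; SIE-controlled beta-lactamase reporter measured as 460/530 nm FRET emission ratio; on the % scale 0 is the no-effect control and ±100 the full control effect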). The note with it: ME-180 SIE beta-lactamase reporter, IL-6 stimulated, 5 h; at 7.69 µM (top of the series) unless noted. The method in brief: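 Screening format detects activators and inhibitors alike: ME-180 SIE-bla cells stimulated at 40 pM IL-6 for 5 hrs with compound, then dual-emission beta-lactamase read at 405 nm excitation.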
Test [15] is described as follows: AP1 Signaling Pathway (AID 357; active means well fitted curve in either direction with a large enough effect, not every such curve was filed as active). The note with it: ME-180 (cervical carcinoma) AP-1-bla reporter, EGF-induced, beta-lactamase ratio, 5 h; at 7.69 µM (top of the series) unless noted. The procedure, abridged:
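Modulation of EGF-driven AP-1 transcription was assessed with a beta-lactamase reporter in ME-180 cells. Compound and EC50 EGF were co-incubated 5 hours at 37 °C before 2.5-hour CCF4 loading at room temperature and dual-emission reading.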

The target of test [16] is Cytochrome P450 3A4 (Homo sapiens) (UniProt P08684). Briefly: qHTS Assay for Inhibitors and Substrates of Cytochrome P450 3A4 (AID 884). Further: nearly all actives have a fitted effect of over 50% in size. Further: potency means the concentration at half of the fitted maximal effect. The procedure, abridged: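 20 nM human CYP3A4 with 25 uM Luciferin-PPXE (at KM) in 200 mM KPO4, preincubated 10 min with compound; NADPH regeneration started a 60 min RT reaction. Luciferin detected by luminescence, normalized to 57 uM ketoconazole as full inhibition.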

Test [17] concerns the target Cytochrome P450 2D6 (Homo sapiens) (UniProt P10635). In words: qHTS Assay for Inhibitors and Substrates of Cytochrome P450 2D6 (AID 891). Further: potency means the concentration at half of the fitted maximal effect; nearly all actives have a fitted effect of over 60% in size. The method in brief:
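Human CYP2D6 (5 nM) with 30 uM Luciferin-ME EGE (at Km) in 100 mM KPO4, compound preincubated 10 min, then NADPH regeneration system for 60 min at room temperature. Luciferin read by luminescence; normalized to 1.43 uM quinidine.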

Test [18] has as its target Cytochrome P450 2C19 (Homo sapiens) (UniProt P33261). Briefly: qHTS Assay for Inhibitors and Substrates of Cytochrome P450 2C19 (AID 899). Further: potency means the concentration at half of the fitted maximal effect; nearly all actives have a fitted effect of over 60% in size. The procedure, abridged: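 5nM enzyme + 10uM Luciferin-H EGE (=KM), 50mM KPO4; cpd pin-transferred, 10 min 37C; NADPH regen, 60 min 37C; stopped w/ luciferin detection reagent, 20 min; luminescence. Normalized to 57uM ketoconazole (AC100).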

Test [19] has as its target Dual specificity protein kinase CLK4 (Homo sapiens) (UniProt Q9HAZ1). In words: qHTS Assay for Inhibitors of CDC-like Kinase 4 (ADP-Glo Assay) (AID 1771). Further: on the % scale 0 is the no-effect control and ±100 the full control effect; nearly all actives have a fitted effect of over 70% in size. The procedure, abridged:
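Kinase reaction: Clk4 at 25 nM, RS repeat peptide substrate at 100 uM, ATP at 1 uM, 1 hr, room temperature. Product ADP detected as luciferase signal via ADP-Glo.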

The structures appear in SMILES notation. Values without a mark were called inactive. Records with an inconclusive call do not appear. Calls of active or inactive are those of the source. Unless noted, the call rests on the fitted dose curve; in most records, active means well fitted curve in the direction sought with a large enough effect; inconclusive means small, poorly fitted or top-dose-only effect, or another doubt; inactive means no such curve, though single readings can be large; an effect the other way counts as inactive or inconclusive.

7 compounds from PubChem BioAssay (NCATS) can be followed below.

Cytochrome P450 1A2 (Homo sapiens), sequence (P05177 whole entry, looked up): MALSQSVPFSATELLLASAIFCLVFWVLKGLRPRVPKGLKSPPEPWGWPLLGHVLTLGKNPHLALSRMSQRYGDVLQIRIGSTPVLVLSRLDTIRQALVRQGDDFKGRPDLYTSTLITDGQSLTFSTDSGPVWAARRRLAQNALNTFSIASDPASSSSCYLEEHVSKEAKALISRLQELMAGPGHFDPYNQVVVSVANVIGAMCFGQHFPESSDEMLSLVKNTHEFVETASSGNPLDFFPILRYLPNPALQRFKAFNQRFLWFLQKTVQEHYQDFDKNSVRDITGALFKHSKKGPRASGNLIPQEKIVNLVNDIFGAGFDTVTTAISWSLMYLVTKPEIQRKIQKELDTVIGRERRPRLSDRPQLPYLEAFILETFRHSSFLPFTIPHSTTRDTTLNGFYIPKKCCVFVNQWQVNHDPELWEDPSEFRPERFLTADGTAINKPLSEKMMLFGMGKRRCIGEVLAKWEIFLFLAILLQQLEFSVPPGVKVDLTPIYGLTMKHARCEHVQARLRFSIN
3',5'-cyclic-AMP phosphodiesterase 4B (Homo sapiens), sequence (Q07343 whole entry, looked up): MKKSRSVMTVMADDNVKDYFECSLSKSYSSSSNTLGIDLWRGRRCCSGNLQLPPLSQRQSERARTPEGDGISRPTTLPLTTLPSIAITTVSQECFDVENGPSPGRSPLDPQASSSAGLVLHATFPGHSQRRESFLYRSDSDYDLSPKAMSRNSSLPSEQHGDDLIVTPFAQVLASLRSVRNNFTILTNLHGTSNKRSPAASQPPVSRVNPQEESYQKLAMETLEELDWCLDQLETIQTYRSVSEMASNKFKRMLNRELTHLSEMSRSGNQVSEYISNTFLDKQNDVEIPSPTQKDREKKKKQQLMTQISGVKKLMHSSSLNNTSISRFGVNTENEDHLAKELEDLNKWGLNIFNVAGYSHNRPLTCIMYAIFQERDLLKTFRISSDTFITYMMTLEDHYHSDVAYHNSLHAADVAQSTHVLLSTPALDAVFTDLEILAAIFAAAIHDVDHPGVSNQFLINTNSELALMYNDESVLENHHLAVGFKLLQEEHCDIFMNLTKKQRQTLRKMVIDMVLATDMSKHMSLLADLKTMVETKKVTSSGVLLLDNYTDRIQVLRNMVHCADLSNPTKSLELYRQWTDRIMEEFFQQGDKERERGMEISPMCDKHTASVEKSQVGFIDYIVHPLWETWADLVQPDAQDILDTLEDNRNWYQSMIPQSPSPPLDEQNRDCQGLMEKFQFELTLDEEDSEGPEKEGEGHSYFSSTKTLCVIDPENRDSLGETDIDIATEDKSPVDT
Glucocorticoid receptor (Homo sapiens), sequence (P04150 whole entry, looked up): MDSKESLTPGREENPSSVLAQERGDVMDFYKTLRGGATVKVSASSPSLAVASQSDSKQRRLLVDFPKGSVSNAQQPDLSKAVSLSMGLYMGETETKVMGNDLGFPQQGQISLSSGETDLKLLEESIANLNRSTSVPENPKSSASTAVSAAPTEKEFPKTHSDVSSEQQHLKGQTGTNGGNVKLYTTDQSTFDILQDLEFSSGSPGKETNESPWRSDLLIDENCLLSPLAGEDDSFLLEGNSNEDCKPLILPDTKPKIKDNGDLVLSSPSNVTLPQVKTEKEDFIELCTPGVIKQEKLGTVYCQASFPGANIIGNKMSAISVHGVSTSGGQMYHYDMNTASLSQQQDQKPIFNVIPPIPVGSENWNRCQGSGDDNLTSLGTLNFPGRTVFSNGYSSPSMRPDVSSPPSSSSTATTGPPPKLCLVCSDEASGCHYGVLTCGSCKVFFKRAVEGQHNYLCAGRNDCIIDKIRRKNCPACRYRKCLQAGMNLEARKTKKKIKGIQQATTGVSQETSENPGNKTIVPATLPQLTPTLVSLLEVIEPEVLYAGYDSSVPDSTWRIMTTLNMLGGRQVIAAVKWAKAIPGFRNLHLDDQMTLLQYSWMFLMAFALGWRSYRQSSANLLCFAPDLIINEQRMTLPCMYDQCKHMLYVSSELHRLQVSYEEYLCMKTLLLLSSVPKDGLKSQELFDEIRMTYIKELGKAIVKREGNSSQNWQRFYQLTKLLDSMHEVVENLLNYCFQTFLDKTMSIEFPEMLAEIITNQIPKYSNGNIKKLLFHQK
Ubiquitin carboxyl-terminal hydrolase 1 (Homo sapiens), sequence (O94782 whole entry, looked up): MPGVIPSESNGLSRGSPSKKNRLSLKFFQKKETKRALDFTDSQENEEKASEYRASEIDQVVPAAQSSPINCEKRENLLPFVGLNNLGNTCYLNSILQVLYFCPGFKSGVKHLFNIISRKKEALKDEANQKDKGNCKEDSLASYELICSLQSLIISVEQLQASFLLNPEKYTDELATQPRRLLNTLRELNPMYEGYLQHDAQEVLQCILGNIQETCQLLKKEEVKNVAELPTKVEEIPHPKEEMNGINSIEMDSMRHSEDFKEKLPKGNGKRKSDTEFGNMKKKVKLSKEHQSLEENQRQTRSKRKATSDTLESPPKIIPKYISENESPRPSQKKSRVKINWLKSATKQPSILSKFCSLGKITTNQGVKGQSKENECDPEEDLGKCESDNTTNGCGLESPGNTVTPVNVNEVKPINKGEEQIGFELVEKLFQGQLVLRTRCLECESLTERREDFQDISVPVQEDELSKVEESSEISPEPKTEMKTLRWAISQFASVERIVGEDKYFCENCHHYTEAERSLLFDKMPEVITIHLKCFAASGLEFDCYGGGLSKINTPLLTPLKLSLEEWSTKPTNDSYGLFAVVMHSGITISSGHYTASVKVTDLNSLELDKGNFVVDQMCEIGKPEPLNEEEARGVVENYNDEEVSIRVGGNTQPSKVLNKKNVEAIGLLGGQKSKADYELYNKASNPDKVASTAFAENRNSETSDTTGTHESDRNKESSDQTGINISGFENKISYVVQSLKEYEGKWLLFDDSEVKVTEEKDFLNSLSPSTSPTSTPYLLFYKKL
Dual specificity protein kinase CLK4 (Homo sapiens), sequence (Q9HAZ1 whole entry, looked up): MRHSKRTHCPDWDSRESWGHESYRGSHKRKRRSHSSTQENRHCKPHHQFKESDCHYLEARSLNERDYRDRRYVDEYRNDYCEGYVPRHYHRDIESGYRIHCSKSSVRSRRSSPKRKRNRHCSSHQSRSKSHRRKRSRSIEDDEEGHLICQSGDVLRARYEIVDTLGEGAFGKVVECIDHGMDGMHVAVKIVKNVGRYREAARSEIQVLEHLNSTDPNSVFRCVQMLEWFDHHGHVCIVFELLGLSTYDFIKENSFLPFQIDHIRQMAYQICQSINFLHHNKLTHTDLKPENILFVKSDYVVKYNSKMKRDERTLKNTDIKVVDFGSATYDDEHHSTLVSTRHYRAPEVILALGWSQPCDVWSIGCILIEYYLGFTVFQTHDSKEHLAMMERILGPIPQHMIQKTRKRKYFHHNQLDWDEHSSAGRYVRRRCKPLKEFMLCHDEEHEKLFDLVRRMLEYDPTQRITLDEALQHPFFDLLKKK
Cytochrome P450 2D6 (Homo sapiens), sequence (P10635 whole entry, looked up): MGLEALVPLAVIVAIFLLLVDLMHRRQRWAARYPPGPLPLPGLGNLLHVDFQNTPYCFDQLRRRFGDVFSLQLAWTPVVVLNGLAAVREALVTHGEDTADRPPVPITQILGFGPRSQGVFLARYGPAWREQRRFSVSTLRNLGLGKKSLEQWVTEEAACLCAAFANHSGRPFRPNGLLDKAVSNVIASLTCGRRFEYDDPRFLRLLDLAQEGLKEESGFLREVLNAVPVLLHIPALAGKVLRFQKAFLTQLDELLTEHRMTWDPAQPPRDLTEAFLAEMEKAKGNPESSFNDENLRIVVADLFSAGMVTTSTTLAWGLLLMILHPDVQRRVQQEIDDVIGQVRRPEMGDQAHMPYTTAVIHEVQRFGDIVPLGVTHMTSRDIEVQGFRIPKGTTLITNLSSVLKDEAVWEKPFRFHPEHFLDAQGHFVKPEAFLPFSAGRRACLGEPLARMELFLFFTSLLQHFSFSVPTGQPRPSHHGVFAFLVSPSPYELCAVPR

Regarding `COc1ccc(-n2c(=O)c(-c3cc(F)cc(F)c3)nc3cnc(N4CCOCC4)nc32)cc1`, the Potency in test [1] was greater than 11.4 µM; in test [2], 15.8 µM (active); in test [3], greater than 9.22 µM; in test [4], greater than 46 µM; in [8] it was 1.58 µM (active). For the same compound, the Potency entry in test [5], in test [6], in test [7], in test [9], in test [10] and in test [11] was “inactive” in each case. Moreover, in test [12], the outcome was inactive.
As to `CN(C)C(=O)c1ccc(-c2nc(-n3ccnc3)c3ccccc3n2)cc1`, the Potency in test [2] was 20 µM (active); in test [3], greater than 46 µM; in test [4], greater than 46 µM. For the same compound, the activity change, negative = inhibition in test [13] was 2.92%. Also, the activity, negative = inhibition in [14] is 6.8%. Moreover, the Potency result in [5], in test [6], in test [9] and in [11] was “inactive” throughout. Besides, in [12], the result was inactive.
Consider `Cc1cnc(CNc2nc(-c3cccc(NS(C)(=O)=O)c3)nc3ccccc23)cn1`, for which the Potency in test [1] is greater than 11.4 µM; in test [3] it was greater than 46 µM; in test [4], greater than 46 µM. Also, the values for the activity change, negative = inhibition in test [15] and in test [13] were -28.3% and 19.4%, respectively. Further, in test [14], the activity, negative = inhibition is -4.54%. Moreover, the Potency entry in test [5], in [6], in test [9], in test [10] and in test [11] was “inactive” in each case. In addition, the outcome in test [12] was inactive.
With `COc1ccccc1-c1cncnc1Nc1ccccc1`, the Potency is greater than 11.4 µM in [1], greater than 46 µM in test [3] and greater than 46 µM in test [4]. Also, the activity change, negative = inhibition in test [15] was -6.14%; in test [13], -4.57%. In [14], the activity, negative = inhibition was 5.08%. Also, the Potency result in test [5], in [6], in test [9] and in [11] was “inactive” each time. Besides, the outcome in [12] was inactive.
As for `COc1ccc(Oc2ncc3nc(-c4cccc(C#N)c4)c(=O)n(C)c3n2)cc1`, the Potency was greater than 11.4 µM in test [1], greater than 9.22 µM in test [3] and greater than 46 µM in test [4]. Besides, the activity change, negative = inhibition in test [15] was -0.821%; in [13], -9.84%. For the same compound, the activity, negative = inhibition in test [14] was -2.78%. For the same compound, the Potency entry in test [5], in [6], in [9], in test [10] and in [11] was “inactive” throughout. The outcome in [12] was inactive.
On to `COc1ccc2[nH]cc(CCNc3cc(-c4ccccc4C)ncn3)c2c1`, for which the Potency in [1] was greater than 11.4 µM; in [2], 1 µM (active); in [3], greater than 46 µM; in test [4], greater than 46 µM; in test [16] it was 5.01 µM (active); in test [17], 7.94 µM (active). Also, the figures for the Potency in test [18] and in test [9] were 7.94 µM (active) and 25.1 µM (active), respectively. Moreover, the activity change, negative = inhibition in test [15] was -2.94%; in test [13], -8.49%. Further, the activity, negative = inhibition in test [14] is -6.58%. Also, the Potency entry in test [6], in [7] and in test [11] was “inactive” each time. In test [8], the activation is -7.71%. Besides, the result in test [12] was inactive.
Consider `COc1cccc(Cn2c(=O)c(-c3ccc(Cl)cc3)nc3cnc(N4CCN(C)CC4)nc32)c1`, for which the Potency in test [1] was greater than 11.4 µM; in test [3], greater than 9.22 µM; in [4], greater than 46 µM; in test [7], 15.8 µM (active). For the same compound, the activity change, negative = inhibition in [15] was 17.8%; in test [13], 23.1%. Moreover, the Potency entry in [2], in [5], in [6], in test [16], in [19] and in test [10] was “inactive” in each case. The Potency entry in test [11] is “inactive”. Besides, the activity, negative = inhibition in test [14] was 4.58%. The outcome in [12] was inactive.
